Here are results for 37 targets from the supplement of paper PMC10849652.

The full data set covers some 7,900 targets. This sample favours those with a hit. About 0.6% of all pairs of compound and target were hits. A number with no mark means an inactive call.

UniProt Q8TCT7, sequence (Q8TCT7 whole entry, looked up): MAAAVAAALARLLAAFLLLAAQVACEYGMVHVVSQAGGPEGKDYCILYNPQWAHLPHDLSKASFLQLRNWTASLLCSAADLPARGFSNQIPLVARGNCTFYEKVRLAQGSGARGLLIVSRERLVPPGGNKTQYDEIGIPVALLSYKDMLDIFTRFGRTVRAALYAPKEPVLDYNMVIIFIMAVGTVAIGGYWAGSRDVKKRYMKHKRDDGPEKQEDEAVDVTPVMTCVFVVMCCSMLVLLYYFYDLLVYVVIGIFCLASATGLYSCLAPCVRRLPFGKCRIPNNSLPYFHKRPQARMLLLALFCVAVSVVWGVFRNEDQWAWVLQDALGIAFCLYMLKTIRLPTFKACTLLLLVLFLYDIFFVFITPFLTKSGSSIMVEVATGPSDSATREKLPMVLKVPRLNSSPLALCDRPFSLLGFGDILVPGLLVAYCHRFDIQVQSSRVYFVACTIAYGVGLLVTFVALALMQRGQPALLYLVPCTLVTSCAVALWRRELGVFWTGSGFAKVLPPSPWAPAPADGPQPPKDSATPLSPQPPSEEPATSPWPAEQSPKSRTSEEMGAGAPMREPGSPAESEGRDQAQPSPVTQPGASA
UniProt Q8NEW0, sequence (Q8NEW0 whole entry, looked up): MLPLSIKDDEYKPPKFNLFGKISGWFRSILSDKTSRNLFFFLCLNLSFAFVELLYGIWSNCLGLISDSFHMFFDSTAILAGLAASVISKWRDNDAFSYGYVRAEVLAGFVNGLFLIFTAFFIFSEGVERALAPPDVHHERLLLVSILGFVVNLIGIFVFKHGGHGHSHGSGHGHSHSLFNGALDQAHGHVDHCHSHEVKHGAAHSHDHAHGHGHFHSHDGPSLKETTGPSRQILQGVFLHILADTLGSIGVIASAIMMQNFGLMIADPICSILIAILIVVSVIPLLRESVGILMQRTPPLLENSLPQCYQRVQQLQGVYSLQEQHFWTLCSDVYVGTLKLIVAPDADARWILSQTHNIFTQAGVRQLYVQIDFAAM
UniProt Q9NZD8, sequence (Q9NZD8 whole entry, looked up): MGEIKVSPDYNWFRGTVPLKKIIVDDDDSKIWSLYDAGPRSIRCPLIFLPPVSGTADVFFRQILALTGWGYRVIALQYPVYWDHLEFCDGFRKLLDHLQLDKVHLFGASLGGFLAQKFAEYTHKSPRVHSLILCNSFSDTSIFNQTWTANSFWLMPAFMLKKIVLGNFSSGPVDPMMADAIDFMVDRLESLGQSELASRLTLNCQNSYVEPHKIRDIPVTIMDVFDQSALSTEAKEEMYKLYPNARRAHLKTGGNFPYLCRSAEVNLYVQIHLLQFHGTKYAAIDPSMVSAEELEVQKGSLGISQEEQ
UniProt O95926, sequence (O95926 whole entry, looked up): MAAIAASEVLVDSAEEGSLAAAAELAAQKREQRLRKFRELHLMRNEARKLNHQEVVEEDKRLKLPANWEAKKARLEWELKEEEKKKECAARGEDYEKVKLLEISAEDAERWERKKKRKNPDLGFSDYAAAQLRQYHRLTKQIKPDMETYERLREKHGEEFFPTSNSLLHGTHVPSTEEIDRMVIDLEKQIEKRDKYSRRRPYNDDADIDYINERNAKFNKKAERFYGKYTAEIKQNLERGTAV
UniProt Q9UHB9, sequence (Q9UHB9 whole entry, looked up): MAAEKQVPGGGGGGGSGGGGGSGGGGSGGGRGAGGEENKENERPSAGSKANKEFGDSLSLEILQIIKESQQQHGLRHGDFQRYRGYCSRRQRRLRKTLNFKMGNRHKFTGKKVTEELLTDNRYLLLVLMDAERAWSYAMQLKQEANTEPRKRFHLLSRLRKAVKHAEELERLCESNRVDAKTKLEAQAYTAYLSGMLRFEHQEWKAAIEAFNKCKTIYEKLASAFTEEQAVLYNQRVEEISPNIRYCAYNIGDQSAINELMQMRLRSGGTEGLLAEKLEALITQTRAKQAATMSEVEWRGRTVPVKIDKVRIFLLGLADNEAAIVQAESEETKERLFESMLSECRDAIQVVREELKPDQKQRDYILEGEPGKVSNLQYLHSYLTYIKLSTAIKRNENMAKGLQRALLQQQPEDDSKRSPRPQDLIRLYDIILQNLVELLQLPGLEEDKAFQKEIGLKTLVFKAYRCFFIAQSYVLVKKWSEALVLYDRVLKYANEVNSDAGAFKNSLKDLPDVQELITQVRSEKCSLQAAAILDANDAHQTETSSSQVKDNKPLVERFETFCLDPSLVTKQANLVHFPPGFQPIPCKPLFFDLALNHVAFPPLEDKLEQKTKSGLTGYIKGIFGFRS
UniProt P05455, sequence (P05455 whole entry, looked up): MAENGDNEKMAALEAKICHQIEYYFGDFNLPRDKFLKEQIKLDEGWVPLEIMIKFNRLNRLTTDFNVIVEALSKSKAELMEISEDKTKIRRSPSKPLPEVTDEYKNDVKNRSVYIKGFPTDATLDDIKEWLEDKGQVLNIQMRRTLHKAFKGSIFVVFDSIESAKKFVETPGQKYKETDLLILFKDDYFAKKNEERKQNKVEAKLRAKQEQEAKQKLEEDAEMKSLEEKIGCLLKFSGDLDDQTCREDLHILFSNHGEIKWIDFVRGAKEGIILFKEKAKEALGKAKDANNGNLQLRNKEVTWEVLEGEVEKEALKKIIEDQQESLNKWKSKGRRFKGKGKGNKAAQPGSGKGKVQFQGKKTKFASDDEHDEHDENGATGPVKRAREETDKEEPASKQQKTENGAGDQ
UniProt Q13573, sequence (Q13573 whole entry, looked up): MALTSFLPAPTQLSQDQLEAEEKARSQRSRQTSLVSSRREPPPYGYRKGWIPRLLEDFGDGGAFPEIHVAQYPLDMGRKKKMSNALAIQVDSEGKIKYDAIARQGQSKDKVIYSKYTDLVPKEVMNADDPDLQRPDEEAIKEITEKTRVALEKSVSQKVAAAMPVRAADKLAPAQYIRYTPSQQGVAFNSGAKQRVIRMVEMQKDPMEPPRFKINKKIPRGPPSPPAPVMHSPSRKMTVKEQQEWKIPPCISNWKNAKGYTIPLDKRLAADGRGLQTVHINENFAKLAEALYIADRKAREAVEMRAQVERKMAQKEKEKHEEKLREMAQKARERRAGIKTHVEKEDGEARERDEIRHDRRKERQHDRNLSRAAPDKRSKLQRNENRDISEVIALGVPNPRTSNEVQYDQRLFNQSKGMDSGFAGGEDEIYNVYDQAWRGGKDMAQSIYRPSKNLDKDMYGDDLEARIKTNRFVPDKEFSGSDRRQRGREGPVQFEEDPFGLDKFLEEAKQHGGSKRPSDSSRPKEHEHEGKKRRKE
UniProt Q92797, sequence (Q92797 whole entry, looked up): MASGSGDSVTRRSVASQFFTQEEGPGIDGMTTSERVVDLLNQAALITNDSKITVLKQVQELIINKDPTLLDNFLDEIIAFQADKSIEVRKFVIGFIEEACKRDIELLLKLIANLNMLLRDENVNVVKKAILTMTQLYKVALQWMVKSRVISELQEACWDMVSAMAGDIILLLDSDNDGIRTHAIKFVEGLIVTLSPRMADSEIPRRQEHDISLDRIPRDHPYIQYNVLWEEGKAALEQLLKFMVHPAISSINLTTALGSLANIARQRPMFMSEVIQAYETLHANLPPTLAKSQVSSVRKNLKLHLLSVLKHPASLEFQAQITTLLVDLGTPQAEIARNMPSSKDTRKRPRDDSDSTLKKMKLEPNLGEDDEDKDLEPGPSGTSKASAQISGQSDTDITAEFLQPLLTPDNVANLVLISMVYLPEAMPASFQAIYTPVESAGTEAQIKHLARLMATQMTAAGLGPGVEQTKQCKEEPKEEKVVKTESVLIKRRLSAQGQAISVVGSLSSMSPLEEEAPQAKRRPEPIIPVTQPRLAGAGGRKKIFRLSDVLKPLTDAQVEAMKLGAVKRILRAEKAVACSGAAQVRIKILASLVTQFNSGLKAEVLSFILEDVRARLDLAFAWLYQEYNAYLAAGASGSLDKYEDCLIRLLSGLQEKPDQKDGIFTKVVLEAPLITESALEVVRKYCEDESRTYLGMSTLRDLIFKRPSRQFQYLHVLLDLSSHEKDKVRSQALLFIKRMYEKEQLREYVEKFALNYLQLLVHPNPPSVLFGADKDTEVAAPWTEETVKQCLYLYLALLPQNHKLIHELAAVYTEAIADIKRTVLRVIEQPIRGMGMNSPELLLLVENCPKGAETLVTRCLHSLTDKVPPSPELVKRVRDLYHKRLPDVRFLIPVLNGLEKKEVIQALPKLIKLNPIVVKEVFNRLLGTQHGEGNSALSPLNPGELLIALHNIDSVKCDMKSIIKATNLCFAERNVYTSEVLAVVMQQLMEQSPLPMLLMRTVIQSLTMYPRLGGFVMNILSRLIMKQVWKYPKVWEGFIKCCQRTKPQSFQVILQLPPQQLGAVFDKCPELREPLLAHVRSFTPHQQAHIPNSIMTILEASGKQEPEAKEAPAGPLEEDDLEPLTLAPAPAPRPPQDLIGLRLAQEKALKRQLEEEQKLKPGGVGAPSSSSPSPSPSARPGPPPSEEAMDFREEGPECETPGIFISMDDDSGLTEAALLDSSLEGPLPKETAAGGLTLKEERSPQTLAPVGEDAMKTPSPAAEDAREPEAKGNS
UniProt Q16629, sequence (Q16629 whole entry, looked up): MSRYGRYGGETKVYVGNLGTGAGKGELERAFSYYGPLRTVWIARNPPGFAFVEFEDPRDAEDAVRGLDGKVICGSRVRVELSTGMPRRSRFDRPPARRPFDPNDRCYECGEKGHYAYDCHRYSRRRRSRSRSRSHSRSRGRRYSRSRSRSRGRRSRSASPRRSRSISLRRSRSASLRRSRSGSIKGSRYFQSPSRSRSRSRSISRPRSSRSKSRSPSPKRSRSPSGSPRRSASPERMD
UniProt O95772, sequence (O95772 whole entry, looked up): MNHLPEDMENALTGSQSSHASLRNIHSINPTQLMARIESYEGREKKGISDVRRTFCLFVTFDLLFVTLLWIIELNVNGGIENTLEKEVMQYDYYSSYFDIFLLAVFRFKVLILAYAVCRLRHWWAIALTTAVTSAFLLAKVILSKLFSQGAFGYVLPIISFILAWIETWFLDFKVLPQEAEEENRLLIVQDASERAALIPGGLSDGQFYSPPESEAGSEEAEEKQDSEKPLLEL
UniProt P62072, sequence (P62072 whole entry, looked up): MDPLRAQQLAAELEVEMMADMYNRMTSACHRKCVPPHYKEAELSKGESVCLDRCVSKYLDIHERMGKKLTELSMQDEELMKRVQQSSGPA

Compound in one assay: Cc1ccc(NC(=O)c2ccc(CN3CC[C@H](N(C)C)C3)c(C(F)(F)F)c2)cc1Nc1nccc(-c2cncnc2)n1 [bafetinib]
The assay can be described thus: log2 fold change, soluble protein after heating vs DMSO (PISA); higher = thermal stabilisation; K562 cells, 10 uM, 30 min; active = over 0.2 and 3.5 SD of the protein, either way, in both replicates (recomputed). An outline of the steps:
(§1)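 K562 cells at 2×10^6 cells/mL were given 10 μM compound for 30 min. Aliquots then went through 3 min of heating across 48°C-58°C, were pooled, and were extracted in PBS with 0.5% NP-40 at 4°C, and the supernatant after 21,000xg for 90 min was quantified by TMTpro 16plex LC-MS/MS with channel sums equalised. Thermal stability relative to control samples, from duplicates, is given as log2 fold change.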
In the case of SYF2 (UniProt O95926), the log2 fold change is -0.198.

On to STK25 (UniProt O00506), for which the log2 fold change is -0.015.

Consider SYMPK (UniProt Q92797), for which the log2 fold change is -0.027.

Take SP1 (UniProt P08047): the log2 fold change was -0.041.

Turning to SSB (UniProt P05455), the log2 fold change was -0.022.

For the target STARD3NL (UniProt O95772), the log2 fold change was 0.011.

Take SPG21 (UniProt Q9NZD8): the log2 fold change was 0.158.

Turning to SRP68 (UniProt Q9UHB9), the log2 fold change was 0.043.

Regarding TJP2 isoform 7 (UniProt Q9UDY2), the log2 fold change was 0.05.

Regarding SPPL2B (UniProt Q8TCT7), the log2 fold change was -0.087.

Take SRSF7 (UniProt Q16629): the log2 fold change was 0.073.

On to SNW1 (UniProt Q13573), for which the log2 fold change was -0.049.

For the target TBC1D23 (UniProt Q9NUY8), the log2 fold change was -0.141.

As for SLC30A7 (UniProt Q8NEW0), the log2 fold change is -0.169.

Compound in a further assay: Cc1cccc(CC(=O)N2CCc3c2ccc(-c2cn(C)c4ncnc(N)c24)c3F)n1
The description is as above. Put shortly:
as §1
STAT5B (UniProt P51692): the log2 fold change is 0.109.

Turning to STAT3 (UniProt P40763), the log2 fold change was -0.003.

Take STAM2 (UniProt O75886): the log2 fold change is 0.014.

TIAL1 isoform 2 (UniProt Q01085): the log2 fold change is -0.028.

Turning to SLC38A9 (UniProt Q8NBW4), the log2 fold change is -0.04.

For STAT5A (UniProt P42229), the log2 fold change is 0.208.

In the case of SNX5 (UniProt Q9Y5X3), the log2 fold change was 0.11.

For the target SMARCE1 (UniProt Q969G3), the log2 fold change is 0.041.

As to SRSF3 (UniProt P84103), the log2 fold change was -0.028.

Turning to SMC5 (UniProt Q8IY18), the log2 fold change was -0.029.

Consider SNX1 (UniProt Q13596), for which the log2 fold change is 0.146.

Consider TARBP1 (UniProt Q13395), for which the log2 fold change is 0.005.

As for STX17 (UniProt P56962), the log2 fold change is -0.028.

Take SMARCAD1 isoform 2 (UniProt Q9H4L7): the log2 fold change was 0.014.

For TIMM10 (UniProt P62072), the log2 fold change was 0.027.

With SPCS2 (UniProt Q15005), the log2 fold change is 0.003.

In the case of SMAP2 (UniProt Q8WU79), the log2 fold change is -0.025.

On to TK1 (UniProt P04183), for which the log2 fold change is -0.028.

For TIMM44 (UniProt O43615), the log2 fold change is 0.045.

As for TIMM29 (UniProt Q9BSF4), the log2 fold change is -0.077.

For SRI (UniProt P30626), the log2 fold change was 0.062.

Turning to SORT1 (UniProt Q99523), the log2 fold change was -0.011.

Regarding SLC7A6 (UniProt Q92536), the log2 fold change is 0.029.

For the target SYF2 (UniProt O95926), the log2 fold change was 0.021.

As for STK25 (UniProt O00506), the log2 fold change was -0.055.

In the case of SYMPK (UniProt Q92797), the log2 fold change was 0.036.

Consider SP1 (UniProt P08047), for which the log2 fold change was -0.006.

Regarding SSB (UniProt P05455), the log2 fold change was -0.018.

In the case of STARD3NL (UniProt O95772), the log2 fold change was -0.008.

Regarding SPG21 (UniProt Q9NZD8), the log2 fold change was -0.129.

As for SRP68 (UniProt Q9UHB9), the log2 fold change was 0.054.

Take TJP2 isoform 7 (UniProt Q9UDY2): the log2 fold change is 0.149.

Regarding SPPL2B (UniProt Q8TCT7), the log2 fold change is 0.066.

For the target SRSF7 (UniProt Q16629), the log2 fold change is -0.055.

Regarding SNW1 (UniProt Q13573), the log2 fold change is -0.071.

With TBC1D23 (UniProt Q9NUY8), the log2 fold change is 0.041.

For SLC30A7 (UniProt Q8NEW0), the log2 fold change is -0.094.

Compound in another assay: Cc1cn(-c2cc(NC(=O)c3ccc(C)c(Nc4nccc(-c5cccnc5)n4)c3)cc(C(F)(F)F)c2)cn1 [nilotinib]
Described as above. Put shortly: as §1
With STAT5B (UniProt P51692), the log2 fold change is -0.218.

Regarding STAT3 (UniProt P40763), the log2 fold change is -0.097.

Consider STAM2 (UniProt O75886), for which the log2 fold change was 0.007.

Consider TIAL1 isoform 2 (UniProt Q01085), for which the log2 fold change was -0.023.

As for SLC38A9 (UniProt Q8NBW4), the log2 fold change was 0.02.

Take STAT5A (UniProt P42229): the log2 fold change is -0.112.

In the case of SNX5 (UniProt Q9Y5X3), the log2 fold change was -0.078.

For the target SMARCE1 (UniProt Q969G3), the log2 fold change was -0.191.

For the target SRSF3 (UniProt P84103), the log2 fold change is 0.075.

As for SMC5 (UniProt Q8IY18), the log2 fold change was 0.

Regarding SNX1 (UniProt Q13596), the log2 fold change is -0.133.

In the case of TARBP1 (UniProt Q13395), the log2 fold change is 0.019.

STX17 (UniProt P56962): the log2 fold change was 0.028.

Regarding SMARCAD1 isoform 2 (UniProt Q9H4L7), the log2 fold change is 0.049.

As for TIMM10 (UniProt P62072), the log2 fold change was 0.014.

Consider SPCS2 (UniProt Q15005), for which the log2 fold change is 0.014.

Consider SMAP2 (UniProt Q8WU79), for which the log2 fold change is -0.078.

In the case of TK1 (UniProt P04183), the log2 fold change was -0.002.

On to TIMM44 (UniProt O43615), for which the log2 fold change was -0.062.

As to TIMM29 (UniProt Q9BSF4), the log2 fold change was -0.002.

Take SRI (UniProt P30626): the log2 fold change was 0.017.

With SORT1 (UniProt Q99523), the log2 fold change was 0.041.

Regarding SLC7A6 (UniProt Q92536), the log2 fold change was 0.046.

As for SYF2 (UniProt O95926), the log2 fold change is -0.017.

Regarding STK25 (UniProt O00506), the log2 fold change is -0.083.

Take SYMPK (UniProt Q92797): the log2 fold change was -0.192.

As for SP1 (UniProt P08047), the log2 fold change was 0.005.

In the case of SSB (UniProt P05455), the log2 fold change was -0.057.

As for STARD3NL (UniProt O95772), the log2 fold change is -0.007.

Consider SPG21 (UniProt Q9NZD8), for which the log2 fold change is -0.173.

Regarding SRP68 (UniProt Q9UHB9), the log2 fold change is -0.118.

On to TJP2 isoform 7 (UniProt Q9UDY2), for which the log2 fold change is 0.014.

Regarding SPPL2B (UniProt Q8TCT7), the log2 fold change was -0.016.

Turning to SRSF7 (UniProt Q16629), the log2 fold change was 0.156.

Regarding SNW1 (UniProt Q13573), the log2 fold change is 0.004.

As to TBC1D23 (UniProt Q9NUY8), the log2 fold change is -0.113.

Take SLC30A7 (UniProt Q8NEW0): the log2 fold change was -0.16.
